# Inconclusive results are not listed. Values without a mark were called inactive. Calls of active or inactive are those of the source. Calls follow the shape of the full dose curve.
# Biological target: Retinoic acid receptor RXR-alpha (Homo sapiens) (UniProt P19793)
# Test: qHTS assay for small molecule agonists of retinoid X receptor alpha signaling (AID 588544)
# Conditions: HEK293T RXRa-UAS-bla, beta-lactamase reporter, 18 h; series mostly up to 76.7 µM; activation: at the top concentration
# Source text: NIH Chemical Genomics Center [NCGC] U.S. Environmental Protection Agency [EPA] National Institutes of Environmental Health Sciences [NIEHS] National Toxicology Program [NTP] NCGC Assay Overview The Retinoid X receptor (RXR), a nuclear hormone receptor is expressed in liver, spleen, placenta, epidermis, central nervous system. These receptors are able to form homo and heterodimers with other nuclear receptors and due to this heterodimerizing ability, RXR functions as master regulators producing diverse physiological effects. Three subtypes of RXR exist; alpha, beta and gamma. Retinoid X receptor alpha (RXR-alpha) has potential roles in metabolic signaling pathways, skin alopecia, dermal cysts, cardiac development, insulin sensitization etc. Therefore screening environmental chemicals on RXR-alpha signaling can be used for the studies focused on such therapeutic applications.
# NCGC Assay Protocol Summary Using a beta-lactamase reporter-gene under control of Retinoid X receptor--alpha (RXR-alpha) response element, a cell-based assay [GeneBLAzer (RXR-alpha -UAS-bla assay developed by Invitrogen] was used to measure RXR-alpha ligands signaling. GeneBLAzer RXR-alpha -UAS-bla HEK293T cells were used with assay medium containing 2% charcoal-stripped FBS. The assay was performed in clear bottom black Greiner 1536-well plates. 9-cis-retinoic acid was used in the screen as the positive control. Library compounds were measured for their ability to stimulate the reporter gene activity. Compounds were screened in a titration series in 1536-well format. The fluorescence intensity (405 nm excitation, 460/530 nm emission) was measured using an EnVision plate reader. Data was normalized relative to 9-cis-retinoic acid control (500 nM, 100%), and DMSO only wells (basal, 0%). Concentration-response titration points for each compound were fitted to the Hill equation yielding concentrations of half-maximal stimulation (EC50) and maximal response (efficacy) values. qHTS protocol for RXR-alpha beta-lactamase assay in agonist mode [Step] [Parameter] [Value] [Description] 1. Reagent; 6 uL; 2500 cells/well 2. Incubation; 37 C for 4 hrs 3. Compounds; 23 nL; 0.59 nM to 92 uM 4. Controls (9-cis-retinoic acid); 23 nL, - One column with dose response, start 38 uM, 1:3 dilutions in duplicates - Final concentrations of 500 nM and 50 nM in two columns 5. Incubation; 37 C for 18 hrs 6. Detection reagent; 1 uL of CCF4-dye 7. Incubation; RT for 2 hrs 8. Detection; Fluorescence; Envision plate reader
# Chain of Retinoic acid receptor RXR-alpha (Homo sapiens) (P19793 whole entry, looked up): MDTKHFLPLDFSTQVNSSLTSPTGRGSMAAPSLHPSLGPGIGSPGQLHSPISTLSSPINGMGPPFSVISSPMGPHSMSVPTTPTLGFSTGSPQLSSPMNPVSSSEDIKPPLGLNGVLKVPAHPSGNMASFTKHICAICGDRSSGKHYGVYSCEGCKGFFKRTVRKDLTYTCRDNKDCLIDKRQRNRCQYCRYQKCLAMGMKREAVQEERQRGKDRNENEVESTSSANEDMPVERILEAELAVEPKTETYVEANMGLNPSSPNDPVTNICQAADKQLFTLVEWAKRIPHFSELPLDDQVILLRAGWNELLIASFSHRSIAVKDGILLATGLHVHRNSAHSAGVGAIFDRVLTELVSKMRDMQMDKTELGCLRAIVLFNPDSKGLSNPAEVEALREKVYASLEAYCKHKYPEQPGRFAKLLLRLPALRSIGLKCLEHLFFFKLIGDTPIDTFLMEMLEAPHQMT
Compound,activation [%],outcome
Fc1ccccc1,3.25,
O=C(O)c1ccccc1C(=O)O,-10.2,
CC(=O)C1(C)CC2=C(CCCC2(C)C)CC1C (stereo not given),6.68,
BrC/C=C/CBr,-4.97,
O=[N+]([O-])c1ccc2nc[nH]c2c1,11.5,
CCCCC(CC)CO (stereo not given),3.44,
CC(C)CCOC(=O)/C=C/c1ccccc1,-10.3,
Cc1cccc(C)c1[N+](=O)[O-],,inactive
CCOCCO,-4.18,
C=C(C)C(=O)OCC(C)C,3.93,
CCCCCO,5.8,
CC(=O)OCCC(C)C,2.07,
O=Cc1ccccc1Cl,10.5,
C=CCCCC,2.03,
ON=C1CCCCC1,2.95,
CC/C(C)=N/O,3.91,
O=Cc1cccc(Br)c1,-1,
O=[N+]([O-])c1ccc(Cl)cc1Cl,6.99,
NC(=O)CCCCC(N)=O,9.38,
CSc1ccc(C=O)cc1,0.692,

Compound,activation [%],outcome
Cc1ccc(Cl)cc1,2.23,
C=CCCCCCC,3.97,
COc1cccc2sc(N)nc12,-3.93,
O=C(O)c1ccc(Cl)c(Cl)c1,-5.67,
C=C(C)C(N)=O,4.92,
Cc1ccc(N(C)C)cc1,-5.59,
OCCO,-1.15,
CCC(O)C(C)(C)C (stereo not given),3.34,
CCCCCCCN,3.36,
CCOc1ccc(NC(C)=O)cc1N,3.8,
Cc1cc(C2(c3cc(C)c(O)cc3C)OS(=O)(=O)c3ccccc32)c(C)cc1O,-5.8,
C/C=C1\CC2C=CC1C2 (stereo not given),-2.3,
N#CC1(O)CCCCC1,-1.83,
Nc1nc(CC(=O)O)cs1,-2.04,
COC(=O)CS,-2.76,
Nc1cccc(O)c1,2.26,
C/C=C(/C)C#N,14.3,
CC(=O)c1ccccn1,0.544,
OC1CCCC1,-1.71,
O=C1OC(=O)c2c(Cl)c(Cl)c(Cl)c(Cl)c21,,inactive
